Results on 53 molecules are retold here after ChEMBL document CHEMBL4888484, “Replenishing the malaria drug discovery pipeline: Screening and hit evaluation of the MMV Hit Generation Library 1 (HGL1) against asexual blood stage Plasmodium falciparum ,using a nano luciferase reporter read-out” (2022).

SMILES strings stand for the structures. The whole screen tested about 150,000 compounds, of which about 540 (0.36%) showed an effect of 50% or more. Many of the other results were omitted from the sample, so strong results are more common in it than they were.

For the assay, the system named is Plasmodium falciparum. Put plainly: Primary screen in NF54 nanoGlo assay, in single point, at 2uM, 72h; a lower Z score goes with more inhibition. The settings on record: timepoint 72 hour. Type of assay: functional, Erythrocyte.
In general, % Inhibition refers to the drop in the measured response relative to a control, in per cent. Consider `O=C(Nc1cccc2cccnc12)c1cscn1`, for which the “% Inhibition” value is given as 9% and the Z score is on record as -1.21.

Consider `Cn1cncc1CC(=O)Nc1ccnc(NC(=O)OC(C)(C)C)c1`, for which the “% Inhibition” value was 94% and the Z score is listed as -14.52.

`O=C(O)[C@H]1CCCN(C2CCN(Cc3ccccc3)CC2)C1`: the “% Inhibition” value is listed as -13% and the Z score worked out at 1.5.

In the case of `Cc1ccc(-c2csc(-c3nc(-c4ccccc4)cs3)n2)c(C)c1`, the “% Inhibition” value is recorded as 10% and the Z score was determined as -1.13.

In the case of `CC(C)N(CC(=O)Nc1nccs1)C(=O)COCc1ccccc1`, the “% Inhibition” value is on record as -7% and the Z score was 0.71.

Turning to `Cc1ccc(-c2cn[nH]c2[C@H]2CCCN(C(=O)C(C)(C)O)C2)cc1`, the “% Inhibition” value is listed as -14% and the Z score stood at 2.64.

For the molecule `O=C(N[C@H]1CCn2nccc2C1)c1ccc(OC(F)F)cn1`, the “% Inhibition” value is reported as -8% and the Z score is 0.97.

Regarding `CC(CNC(=O)C(=O)NC(C)CCc1ccccc1)Cc1ccccc1` (stereo unspecified), the “% Inhibition” value was -11% and the Z score turned out to be 1.26.

`c1ccc2cc(-c3ccc4ccccc4n3)ccc2c1`: the “% Inhibition” value was 41% and the Z score was -1.59.

As for `CC(C)(C)OC(=O)N[C@@H]1CCCN(Cc2nc(-c3ccco3)no2)C1`, the “% Inhibition” value is recorded as -11% and the Z score is given as 1.1.

In the case of `Cc1nn2c(-c3ccc(-c4ccccc4)cc3)ccnc2c1Cl`, the “% Inhibition” value was determined as -12% and the Z score is 1.64.

`COc1cc(C(=O)Nc2ccc3sc(NC(=O)c4cc(OC)c(OC)c(OC)c4)nc3n2)cc(OC)c1OC`: the “% Inhibition” value is 101% and the Z score is recorded as -16.35.

For the molecule `Cc1c(NC[C@H](C)c2ccccc2)cnn1C`, the “% Inhibition” value is -3% and the Z score is on record as 0.4.

In the case of `C[C@H](NC(=O)c1ccccc1)C(=O)NCC1(N2CCOCC2)CCCCC1`, the “% Inhibition” value amounted to -4% and the Z score is 0.39.

Take `Cc1nc(N2C(=O)N(C)C3(CCCC3)C2=O)oc1C`: the “% Inhibition” value is reported as 3% and the Z score is on record as -0.31.

On to `CC1CN(C(=O)c2cc(F)cc3c(=O)c4cc(F)ccc4[nH]c23)CC(C)O1` (stereo unspecified), for which the “% Inhibition” value is recorded as -10% and the Z score amounted to 1.65.

In the case of `O=c1[nH]c(=O)n(CCS(=O)(=O)c2ccccc2)cc1Cl`, the “% Inhibition” value was -11% and the Z score was found to be 1.09.

Regarding `Cc1cc(N2CCOC[C@@H](O)C2)nc(Nc2cccc(O)c2)n1`, the “% Inhibition” value was -4% and the Z score is reported as 0.39.

`CNC(=O)c1[nH]nc2c1CN(CC(=O)Nc1cccc(C)c1C)CC2`: the “% Inhibition” value was -5% and the Z score was found to be 0.76.

Consider `CC(=O)Nc1ccc(S(=O)(=O)NC2(c3nc(C)no3)CCCCC2)cc1`, for which the “% Inhibition” value came out at -3% and the Z score is recorded as 0.55.

Take `Cc1cccc(OCC(=O)Nc2cc(-c3noc(C)n3)sc2C)c1`: the “% Inhibition” value stood at -14% and the Z score was 2.32.

Turning to `Nc1ccnc2c(-c3ccncc3)cccc12`, the “% Inhibition” value is listed as -2% and the Z score is given as 0.26.

Take `COc1ccc(C(=O)Nc2ccc3nc(N4CCC(C)CC4)cc(C)c3c2)cc1OC`: the “% Inhibition” value is listed as 7% and the Z score was -1.1.

Turning to `Cc1ccccc1Cn1cnc2c1c(=O)n(C1CC1)c(=O)n2-c1ccccc1C`, the “% Inhibition” value turned out to be 5% and the Z score is reported as -0.48.

Consider `C[C@H]1CCCN(c2nc(-c3ccccn3)nc3ccccc23)C1`, for which the “% Inhibition” value was found to be 96% and the Z score was -9.05.

On to `Nc1c(S(=O)(=O)c2ccc(Cl)cc2)c2nc3ccccc3nc2n1Cc1ccc(Cl)cc1`, for which the “% Inhibition” value stood at -9% and the Z score was 0.81.

As to `Cc1cc(N2CCC(C)CC2)nc2ccc(NC(=O)c3cccnc3)cc12`, the “% Inhibition” value is given as 18% and the Z score was -2.1.

As to `Oc1ccccc1-c1cnc(C(F)(F)F)s1`, the “% Inhibition” value is 93% and the Z score is on record as -17.09.

`COc1ccc(NS(=O)(=O)c2c(C)noc2C)cn1`: the “% Inhibition” value was 3% and the Z score is recorded as -0.47.

In the case of `Cc1noc(C(F)(F)F)c1C(=O)NCC1(C2(O)CCC2)CC1`, the “% Inhibition” value is on record as -10% and the Z score was 1.69.

Turning to `CC(C)(C)OC(=O)N1CCC2(CC1)NN=C1C=C(N3CCN(c4ccccc4F)CC3)N=CN12`, the “% Inhibition” value came to 50% and the Z score was 1.26.

`Cn1cnnc1[C@H]1CCCN(S(=O)(=O)N2CCCCC2)C1`: the “% Inhibition” value stood at -6% and the Z score was 0.88.

With `Cc1cccnc1[C@H](C)NC(=O)CNC(=O)N(C)C`, the “% Inhibition” value is reported as -9% and the Z score turned out to be 1.68.

For `CCCCN(C1CCCCCC1)S(=O)(=O)N1CCC[C@@H]1COC`, the “% Inhibition” value is 3% and the Z score is -0.54.

On to `Cc1cnc(NC(=O)c2nc(C)oc2-c2ccccc2)[nH]1`, for which the “% Inhibition” value came out at -10% and the Z score is listed as 1.11.

For the molecule `CC1CCN(c2nccnc2Oc2ccc(C(=O)N3CCN(c4ccccc4Cl)CC3)cc2)CC1`, the “% Inhibition” value is 11% and the Z score came out at -1.7.

`COc1ccc(C(=O)N(C(=O)c2ccc(OC)cc2)c2c3c(nc4ccccc24)CCCC3)cc1`: the “% Inhibition” value was 69% and the Z score is -5.66.

As to `Cc1c(C2=NO[C@H]3C(=O)N(c4ccc(Cl)cc4)C(=O)[C@@H]23)cnn1C`, the “% Inhibition” value was determined as -7% and the Z score was 1.

On to `Cc1sc2ncnc(Nc3ccc4c(c3)OCO4)c2c1C`, for which the “% Inhibition” value was found to be -3% and the Z score is reported as 0.37.

In the case of `CC(C)[C@H](NC(=O)c1cc(O)ccn1)C(=O)NC1CCCCC1`, the “% Inhibition” value is -5% and the Z score is given as 0.48.

As to `CCCC(=O)N1CCN(c2cc(-n3cnc(C)c3C)ncn2)CC1`, the “% Inhibition” value is given as -12% and the Z score was determined as 1.96.

As for `Clc1cccc(CNCCCNc2ccncc2)c1Cl`, the “% Inhibition” value was found to be 67% and the Z score is reported as -8.81.

`CCN(CC)S(=O)(=O)c1ccc(F)c(C(=O)OCCNC(C)=O)c1`: the “% Inhibition” value was -10% and the Z score came to 0.84.

On to `Oc1ccccc1CNc1cccc2c[nH]nc12`, for which the “% Inhibition” value is -4% and the Z score was 0.68.

For the molecule `CCCc1nc2ncnn2c(O)c1NC(=O)Nc1ccccc1Br`, the “% Inhibition” value is on record as 2% and the Z score is -0.44.

In the case of `COc1ccc(Nc2nc(N3CCCC3)nc3c2cnn3C)cc1Cl`, the “% Inhibition” value is 27% and the Z score is reported as -3.01.

Take `Cc1ccc(S(=O)(=O)NCCn2c3ccccc3c3c(C)cc(C)nc32)cc1`: the “% Inhibition” value is -5% and the Z score was 0.73.

`N[C@H]1C[C@H](c2cc(NCCCc3cccnc3)nc(C3CC3)n2)C1`: the “% Inhibition” value is 71% and the Z score is -7.09.

As to `CC(C)CC[C@@H](CCNCCN(C)C)c1ccc(Cl)cc1`, the “% Inhibition” value came to 90% and the Z score is given as -10.16.

As for `O=C(NCCn1c(=O)[nH]c2ccsc2c1=O)c1cc(-c2ccc(F)cc2)c[nH]1`, the “% Inhibition” value amounted to -4% and the Z score is on record as 0.72.

With `CCc1noc(C2(n3cccn3)CC2)n1`, the “% Inhibition” value turned out to be -8% and the Z score was 0.8.

Consider `CCc1ncnc(N2CC[C@H](Cc3nnn[nH]3)C2)c1F`, for which the “% Inhibition” value was -13% and the Z score was determined as 1.77.

In the case of `Cc1ccc(S(=O)(=O)Nc2ccc(C)n(CC(=O)NCC(C)C)c2=O)cc1`, the “% Inhibition” value is -22% and the Z score is reported as 3.01.
